# PubChem BioAssay AID2314 (National Center for Advancing Translational Sciences (NCATS), 2010)
# The whole screen tested about 300,000 compounds, of which about 37,000 (12%) were called active. Rule as the data show it: active = max response mostly above about 13% (no sharp cut-off); inactive = mostly below about 14%. The list comes from a sample in which actives are over-represented; it also holds similar structures and randomly drawn compounds.
# Experiment: Cycloheximide Counterscreen for Small Molecule Inhibitors of Shiga Toxin; also: read at 38.3 µM for the half of the compounds with a filed dose; 0% is about no effect
# Conditions: cell reporter, cycloheximide protein synthesis inhibition counterscreen; stronger effect = higher value
row,SMILES,max response
1,O=C(Nc1ccc(Cl)cn1)c1ccc2c(c1)OCCO2,37.5% (active)
2,Cc1noc(C)c1CCC(=O)N1CCCC(CO)(Cc2ccccc2)C1 (centres undefined),30.9% (active)
3,CC(=O)Nc1cccc(NC(=O)CSc2nccn2Cc2ccc(F)cc2)c1,-0.128% (inactive)
4,Cc1ccccc1CSCC(=O)NC(=O)NC(C)(C)C,9.92% (inactive)
5,CC(C)c1ccccc1OCC(O)CN(CC(O)COc1cccc2ccccc12)C(C)C (centres undefined),-5.17% (inactive)
6,O=C1/C(=C/c2ccc3c(c2)OCO3)CCC/C1=C\c1ccc2c(c1)OCO2,0.534% (inactive)
7,O=C1CSC2=NCN(c3ccccc3)CN12,1.46% (inactive)
8,Cc1cc(C)n(C(=O)c2ccc(S(=O)(=O)N3CCCC3)cc2)n1,-2.32% (inactive)
9,COc1ccc(NC(=O)NCCN2CCN(c3ccc(C)cc3)CC2)c(Cl)c1,-1.67% (inactive)
10,Cc1cc2c(=O)n(CC(=O)NCC(=O)Nc3ccc(C(C)C)cc3)cnc2s1,-5.28% (inactive)
11,COc1ccc(N(C(=O)c2cccnc2)S(=O)(=O)c2ccc(OC)c(OC)c2)cc1,1.15% (inactive)
12,O=C(CNc1cccc(S(=O)(=O)N2CCCCC2)c1)Nc1ccccc1F,-2.83% (inactive)
13,Cc1ccc(-c2nc(C)sc2CC(=O)O)cc1,-1.04% (inactive)
14,CC(C)N1CCc2c(sc(NC(=O)Cc3ccccc3)c2C#N)C1,1.8% (inactive)
15,CCCCCCOc1ccc(OC(=O)c2cccnc2)cc1,14.6% (inactive)
16,O=C(Nc1cccc([N+](=O)[O-])c1)Nn1cnnc1,3.77% (inactive)
17,CC1=C(C(=O)OC(C)(C)C)C(c2ccc(Br)cc2)NC(=O)N1CCCC(=O)O (centres undefined),-2.28% (inactive)
18,Cc1cccc(C(=O)NCCCN(C)CCCNC(=O)c2cccc(C)c2)c1,-0.372% (inactive)
19,Cc1c(C(=O)N(C)CCc2cnn(C)c2)oc2c(F)cccc12,-2.99% (inactive)
20,COc1ccc(/C=C/C(=O)Nc2ccc(C)cc2)cc1S(=O)(=O)N1CCOCC1,10.5% (inactive)
21,Cc1ccccc1Nc1nc(N)nc(CN2CCN(c3ccccn3)CC2)n1,0.552% (inactive)
22,CN(C)C(=O)Oc1ccc2c(c1)O/C(=C\c1ccccc1)C2=O,44.1% (active)
23,CS/C(=C\C(=O)c1ccco1)Nc1ccccc1Cl,38.1% (active)
24,O=C1C(=O)N(CCCO)C(c2ccccc2)/C1=C(\O)c1ccc(Br)cc1 (centres undefined),0.724% (inactive)
25,Cc1ccnc(N2C(=O)c3ccccc3C2Nc2ccc3c(c2)OCCO3)c1 (centres undefined),42.1% (active)

row,SMILES,max response
1,Cc1ccc(OCCOc2cccc(/C=N/NC(N)=O)c2)cc1,15.2% (active)
2,O=C(Nc1ccc2c(c1)C(=O)OC2)Nc1cccc2ccccc12,8.24% (inactive)
3,Cc1ccc(C)c(-n2nnnc2SCC(=O)c2c(N)n(C)c(=O)n(C)c2=O)c1,-2.92% (inactive)
4,CN(C)c1ccc(C(CC(=O)O)C(=O)O)cc1 (centres undefined),38.6% (active)
5,Cc1cc(C)nc(NS(=O)(=O)c2ccc(N/C=C\C(=O)c3cccs3)cc2)n1,36.2% (active)
6,Nc1scc(-c2ccncc2)c1Cl,26% (active)
7,CCOc1cc(C2C(C(=O)c3ccco3)=C(O)C(=O)N2Cc2ccccc2)ccc1O (centres undefined),4.82% (inactive)
8,O=C(Nc1cccc([N+](=O)[O-])c1)Nc1ccc(Cl)cn1,-1.76% (inactive)
9,COc1cc(Nc2nc3ccc(Cl)cc3n3cnnc23)cc(OC)c1OC,-8.65% (inactive)
10,Cc1cc(Cl)ccc1C(=O)C1CCCN(C(=O)CCN2CCCO2)C1 (centres undefined),-2.88% (inactive)
11,N#C/C(=C/c1ccc(Cl)cc1)NC(=O)c1ccccc1,17.9% (inactive)
12,Cc1ccccc1C1CC(c2cccs2)=NN1S(C)(=O)=O (centres undefined),-1.48% (inactive)
13,Cc1cc(C)cc(NC(=O)N(C)Cc2ccccc2)c1,4.9% (inactive)
14,O=[N+]([O-])c1cc(Br)c(O)c(/C=N/Nc2nc3ccccc3s2)c1,26% (inactive)
15,CCOC(=O)C1CCN(C(=O)Cn2nc(C)c3c(C)n(-c4ccccc4)nc3c2=O)CC1,-0.326% (inactive)
16,COc1ccc(-c2nn(CCC#N)cc2C(=O)O)cc1,0.75% (inactive)
17,Cc1cccc(NC(=O)c2cccnc2Cl)n1,24.1% (active)
18,O=C(c1cccnc1)N1CCN(S(=O)(=O)c2cccs2)CC1,-2.02% (inactive)
19,O=C(COC(=O)c1ccc(O)cc1)Nc1nccs1,9.78% (active)
20,CC(C)CC(=O)N1CCN(Cc2cccc(Cl)c2)CC1,-0.27% (inactive)
21,COc1cc(/C=N/NC(=O)c2ccoc2C)ccc1OCCN1CCCCC1,15.6% (inactive)
22,O=S1(=O)CCOC[C@H](CC2CCCCC2)N1Cc1ccc(F)cc1,17.1% (active)
23,CCC(C)[C@H](NC(=O)N1c2ccccc2NC(=O)[C@@H]1C(C)C)C(=O)N[C@@H](Cc1ccccc1)C(=O)O (some centres undefined),1.02% (inactive)
24,CCOC(OCC)OCC,6.84% (inactive)
25,CCOc1ccc(N/C=C/C(=O)c2ccccc2)cc1,38.2% (active)

row,SMILES,max response
1,O=C(Cc1cccc2ccccc12)Nc1ccc2oc(-c3ccccc3)nc2c1,51.7% (active)
2,Cc1cccc(NC(=O)CSc2nc3[nH]ncc3c(=O)[nH]2)c1,6.25% (inactive)
3,COc1cccc(Oc2ccc(N)cc2)c1,19.4% (active)
4,NC(=S)N/N=C/c1ccc([N+](=O)[O-])cc1,2.05% (inactive)
5,CCOc1ccc(CNC(=O)CCC(=O)N2CCSc3ccccc32)cc1,3.9% (inactive)
6,O=C(NC1C2CC3CC(C2)CC1C3)c1ccc(N2CCNCC2)c([N+](=O)[O-])c1 (centres undefined),-2.96% (inactive)
7,O=C(c1cc(-c2cccc(O)c2)on1)N1CCc2ccccc2C1,7.88% (inactive)
8,CS(=O)(=O)N1CCN(C(=O)Cc2ccccc2)CC1,-2.32% (inactive)
9,O=C(Nc1nnc(C2CC2)s1)C1=NN(C2CCS(=O)(=O)C2)C(=O)CC1 (centres undefined),-6.02% (inactive)
10,CC(=O)N1CCN(c2ccccc2NC(=S)NC(=O)c2cc3ccccc3o2)CC1,-8.35% (inactive)
11,CC(=O)Nc1ccc(NC(=O)CCCNC(=O)c2ccc(Cl)cc2)cc1,-0.304% (inactive)
12,COC(=O)c1ccc(/C=N/NC(=O)C(=O)N2CCCCCC2)cc1,-2.86% (inactive)
13,O=C(COc1cc(Cl)c(Cl)cc1Cl)NC(=O)NC1CCCC1,-3.88% (inactive)
14,O=C(NC1CCCC1)C(c1ccc(N2CCOCC2)cc1)N(C(=O)c1ccco1)c1ccccc1F (centres undefined),-1.28% (inactive)
15,CCSc1nnc(SCC(=O)NNC(=O)c2ccccc2F)s1,6.26% (inactive)
16,CN(C)/C=C(/C(=O)c1ccc(F)cc1)S(=O)(=O)c1ccc(F)cc1,27.7% (active)
17,CCOC(=O)c1c(NC(=O)C(C)Sc2c[nH]c3ccccc23)sc2c1CCC2 (centres undefined),-0.942% (inactive)
18,S=c1[nH]nc(-c2cc(-c3ccccc3)n[nH]2)n1/N=C/c1c2ccccc2cc2ccccc12,-3.32% (inactive)
19,CCOCCCNC(=S)Nc1ccc2nc(N3CCN(CC)CC3)cc(C)c2c1,-1.07% (inactive)
20,Cc1cc(NC(=O)Nc2c[nH]c(=O)[nH]c2=O)ccc1Br,9% (inactive)
21,O=C(Nc1ccc(C(=O)N2CCCCC2)cc1)c1cccc([N+](=O)[O-])c1,-4.06% (inactive)
22,Cn1cccc1C(=O)Nc1nccs1,18.6% (active)
23,Cc1cccc(NC(=O)c2nnn(-c3cccc(C(F)(F)F)c3)c2N)c1,19.9% (inactive)
24,COC1=C(N2CCOCC2)C(=O)c2ccccc2C1=O,0.793% (inactive)
25,CC1=NN(/C(=N\c2nnc(C)s2)Nc2ccccc2)[C@H](c2ccc(C)cc2)S1,-0.911% (inactive)

row,SMILES,max response
1,CCCCCN(C(=O)CCC(=O)OCC(=O)NCc1ccc(OC)cc1)c1c(N)n(CCCC)c(=O)[nH]c1=O,-0.685% (inactive)
2,COc1cccc(C(C(=O)NC2CCCC2)N(C(=O)c2ccco2)c2cccc(C(C)=O)c2)c1OC (centres undefined),3.33% (inactive)
3,Cc1ccc2nc(-c3cccc(Br)c3)cc(C(=O)Nn3cnnc3)c2c1,7.61% (inactive)
4,Fc1ccc(/C=N/n2c(COc3ccccc3)n[nH]c2=S)cc1,-4.69% (inactive)
5,CC1=C(C(=O)Nc2ccccc2)C(c2cccs2)C(C#N)=C(SCC#N)N1 (centres undefined),-2.44% (inactive)
6,COc1ccc(S(=O)(=O)N2CN(CCc3ccc(OC)c(OC)c3)c3nc4ccccc4nc32)cc1,-0.593% (inactive)
7,CC(C)C(=O)Nc1c(O)c2ccccc2[nH]c1=O,-0.723% (inactive)
8,CCN1CCN(C(=O)C2CCN(S(=O)(=O)c3cc(Cl)ccc3Cl)CC2)CC1,-1.01% (inactive)
9,CC(=O)c1nn(-c2cccc(C(F)(F)F)c2)c(=O)[nH]c1=O,-1.16% (inactive)
10,Cc1cc(-c2csc(N)n2)c(C)n1Cc1ccccc1,22.9% (active)
11,CCOC(=O)N1CCN(Cc2nc(N)nc(Nc3ccc(C)cc3)n2)CC1,5.78% (inactive)
12,CCOC(=O)/C(C#N)=C/c1ccc(N2CCN(Cc3ccccc3)CC2)cc1,10.2% (active)
13,COc1cccc(/C=C/C(=O)Nc2ccc3c(c2)OCCO3)c1,51.1% (active)
14,CCc1n[nH]c(=S)n1/N=C/c1c[nH]c2ccc(Br)cc12,-1.29% (inactive)
15,Cc1ccc2nc(SCc3cn4c(C)cc(C)nc4n3)[nH]c2c1,-4.98% (inactive)
16,CCNc1nc(-c2cc3ccccc3o2)cs1,58% (active)
17,COc1ccc(Br)cc1C(=O)NC(=S)Nc1cc(-c2nc3ccccc3[nH]2)ccc1C,24.4% (inactive)
18,CSc1nccc(NC(=O)c2ccc(C(C)(C)C)cc2)n1,38.6% (active)
19,COc1ccccc1C(=O)NCc1nnc(SC(C)C(=O)Nc2nccs2)n1C (centres undefined),2.76% (inactive)
20,Cc1ccc(NC(=O)C(=O)NCc2ccc(/C=N/NC(=O)c3c(C)nc4cc(C)ccn34)o2)cc1,6.74% (inactive)
21,Cc1ccc(C)c(NC(=O)c2ccc(OC(=O)c3ccco3)cc2)c1,12.4% (inactive)
22,O=C(Nc1nnc(-c2ccc(Cl)cc2)o1)c1ccccc1Br,14.7% (inactive)
23,O=C(O)c1ccccc1C(=O)Nc1nc(-c2ccccc2)cs1,-3.4% (inactive)
24,NC(N)=Nc1nc2ccc(Br)cc2c(=O)[nH]1,1.64% (inactive)
